The text below walks through data of the supplement of paper PMC10105736.

Common to all, as to assay: MAPPIT interaction score (arbitrary units); higher = stronger binary interaction signal, active = hit call of the paper
The target in experiment [1] is alrm. To be noted: MAPPIT configuration: N-N; pair source set: DPIM.
Experiment [2] has as its target cathD. To be noted: MAPPIT configuration: N-N; pair source set: DPIM.
Experiment [3] has as its target bru3. Conditions: MAPPIT configuration: N-N; pair source set: DPIM.
The target of experiment [4] is brat. To be noted: MAPPIT configuration: N-N; pair source set: Lit-BM-16.
Experiment [5] concerns the target bcd. To be noted: MAPPIT configuration: N-N; pair source set: Lit-BM-16.
The target of experiment [6] is corto. To be noted: pair source set: Lit-BM-16.
The target in experiment [7] is cic. To be noted: pair source set: Lit-BM-16.
For experiment [8], the target named is rl. Conditions: MAPPIT configuration: N-N; pair source set: Curagen_high_conf.
Experiment [9] deals with cactin. To be noted: MAPPIT configuration: N-N; pair source set: RRS.
The target of experiment [10] is abs. To be noted: MAPPIT configuration: N-N; pair source set: DPIM.
For experiment [11], the target named is cpa. Conditions: MAPPIT configuration: N-N; pair source set: Lit-BM-16.
Experiment [12] addresses dgt4. To be noted: MAPPIT configuration: N-N; pair source set: Lit-BM-16.

A number with no mark means an inactive call.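 The calls were made as follows: active = MAPPIT score above the 99th percentile of random reference set scores in the same batch; inactive = at or below it.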
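Also: HEK293T cells with Epo stimulation, STAT-responsive firefly luciferase reporter, fold induction versus unstimulated cells divided by the larger fold induction of two negative controls lacking either bait or prey.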

B1: sun (protein)
chain: MTAWRAAGITYIQYSNIAARILRESLKTGLRADAAKRDASHVKFTPWANGKPAQRQTQSES
Take B1: in [1], the MAPPIT interaction score is -0.31.

B2: Wdr24 (protein)
chain: MPDSVEDTSTISLRICLEGHANALALNKDNNQIALAGRSLLKVYSINSNGFTESCNMRGKNQNLSYSANDVAWSTLDSNLLATAATNGVVSVWDLSKFGRQKQLLVYNEHERTAHTVTFHSSEPNILISGSQDGTIKCFDIRSDKSINTYFCNSESVRDVKFSPHTQNIFSAVSENGTVQLWDMRKWDKCMVQFTAHYGPVYTCDWHPTRNWLATGSRDKQIKVWNMDGRPGLEHTIHTIAVVGRVKWRPERTYHIASCALVVDYSVHVWDIRRPYIPFASFNEHTNVTTGIAWQGSDSHCLLSISKDSTIYKHAFKDATRPALKANAQGASLGRFGDISFANKIKEYEPKTSGASNTKSSSFIRRKTNVAGSIQFHLDHSKMYKFMVNDTFSGYPLSESVSRPTQEHESFIGCARELVISGKKLSELCEHNAEVSKKYGKHNATTLWNFIKLFYGSNHFEPPFEHRSSFSNQKNPMNSRRATQVASDWPQQRTELGQDLNGNTPETAHEIDVANVDDDTLGSSGVEHPPTSSVILSETQIISEITFDNFELLRNGFIYVGPTECPKALAFPALHHDVQAARPQLDLKASDHEKSPPPHVPTVLKVSHVPPIPMWEPHKFVSDALMLMNDVGDVQTALTVLIALGEARKLLPIDDALVEHWFYTYVDQLHRYELWNEACEVINRSWLRSVQQLNQHSTAMHTNCGECGRPMGGKVGWYCDKCKSMQSAKCCVCGLIVRGVYAWCQGCSHGGHIEHLQKYFAKHSKCPKCGHLCAYS
B2: the MAPPIT interaction score in experiment [2] was -0.0301.

B3: abs (protein)
chain: MAHVKRYRRSSKSSEEGDLDNEDYVPYVPVKERKKQHMIKLGRIVQLVSETAQPKSSSENENEDDSQGAHDVETWGRKYNISLLDQHTELKKIAEAKKLSAVEKQLREEEKIMESIAQQKALMGVAELAKGIQYEQPIKTAWKPPRYIREMSEEEREAVRHELRILVEGETPSPPIRSFREMKFPKGILNGLAAKGIKNPTPIQVQGLPTVLAGRDLIGIAFTGSGKTLVFVLPVIMFALEQEYSLPFERNEGPYGLIICPSRELAKQTHEIIQHYSKHLQACGMPEIRSCLAMGGLPVSEALDVISRGVHIVVATPGRLMDMLDKKILTLDMCRYLCMDEADRMIDMGFEEDVRTIFSFFKGQRQTLLFSATMPKKIQNFARSALVKPVTINVGRAGAASMNVTQQVEYVKQEAKVVYLLDCLQKTAPPVLIFAEKKQDVDCIHEYLLLKGVEAVAIHGGKDQEERSRAVDAYRVGKKDVLVATDVASKGLDFPNVQHVINYDMPDDIENYVHRIGRTGRSNTKGLATTLINKTTEQSVLLDLKHLLIEGKQEVPDFLDELAPETEHQHLDLGDSHGCTYCGGLGHRITECPKLEAVQNKQASNIGRRDYLSNTAADY
As to B3, the MAPPIT interaction score in experiment [3] was -0.236.

B4: nos (protein)
chain: MSQHFTSIFENLRFVTIKRSTNAQQQQQQQQQQLQQQQQQLQQQKAQTQQQNSRKIKTQATPTLNGNGLLSGNPNGGGGDSSPSHEVDHPGGAQGAQAAGGLPSSSGTPLRHHKRASISTASPPIRERRGTNTSIVVELDGSGSGSGSGGGGVGVGQGAGCPPSGSCTASGKSSRELSPSPKNQQQPRKMSQDYRSRAGSFMHLDDEGRSLLMRKPMRLKNIEGRPEVYDTLHCKGREILSCSKATCTSSIMNIGNAAVEARKSDLILEHAKDFLEQYFTSIKRTSSTAHETRWKQVRQSIETTGHYQLTETELIYGAKLAWRNSSRCIGRIQWSKLQVFDCRYVTTTSGMFEAICNHIKYATNKGNLRSAITIFPQRTDAKHDYRIWNNQLISYAGYKQADGKIIGDPMNVEFTEVCTKLGWKSKGSEWDILPLVVSANGHDPDYFDYPPELILEVPLTHPKFEWFSDLGLRWYALPAVSSMLFDVGGIQFTATTFSGWYMSTEIGSRNLCDTNRRNMLETVALKMQLDTRTPTSLWKDKAVVEMNIAVLHSYQSRNVTIVDHHTASESFMKHFENESKLRNGCPADWIWIVPPLSGSITPVFHQEMALYYLKPSFEYQDPAWRTHVWKKGRGESKGKKPRRKFNFKQIARAVKFTSKLFGRALSKRIKATVLYATETGKSEQYAKQLCELLGHAFNAQIYCMSDYDISSIEHEALLIVVASTFGNGDPPENGELFSQELYAMRVQESSEHGLQDSSIGSSKSFMKASSRQEFMKLPLQQVKRIDRWDSLRGSTSDTFTEETFGPLSNVRFAVFALGSSAYPNFCAFGQYVDNILGELGGERLLRVAYGDEMCGQEQSFRKWAPEVFKLACETFCLDPEESLSDASLALQNDSLTVNTVRLVPSANKGSLDSSLSKYHNKKVHCCKAKAKPHNLTRLSEGAKTTMLLEICAPGLEYEPGDHVGIFPANRTELVDGLLNRLVGVDNPDEVLQLQLLKEKQTSNGIFKCWEPHDKIPPDTLRNLLARFFDLTTPPSRQLLTLLAGFCEDTADKERLELLVNDSSAYEDWRHWRLPHLLDVLEEFPSCRPPAPLLLAQLTPLQPRFYSISSSPRRVSDEIHLTVAIVKYRCEDGQGDERYGVCSNYLSGLRADDELFMFVRSALGFHLPSDRSRPIILIGPGTGIAPFRSFWQEFQVLSDLDPTAKLPKMWLFFGCRNRDVDLYAEEKAELQKDQILDRVFLALSREQAIPKTYVQDLIEQEFDSLYQLIVQERGHIYVCGDVTMAEHVYQTIRKCIAGKEQKSEAEVETFLLTLRDESRYHEDIFGITLRTAEIHTKSRATARIRMASQP
In the case of B4, in experiment [4], the MAPPIT interaction score was -0.851.

B5: Bin1 (protein)
chain: MANVESMIVEEKTQVKQIDREKTCPMLLRVFCSTGRHHSVSEYMFGNVPTNELQIYTWQDATLHELTSLVRDVNPDTRKKGTYFDFAVVYPNFRSNHFQMREIGVTCTGQKGIDDNKTLAQAKFSIGDFLDISITPPNRLPPTARRQRPY
Consider B5, for which, in [5], the MAPPIT interaction score was -0.341.

B6: corto (protein)
chain: MTMAACYANYDMSSLSHGMSALSALQQQQQQQQQQHSQTQQQHHHQQQQQHMYHAAVAAHQQQLLQQQQQQQHHRHHHQPANTSSSSNSRHSHAAATQTQVAAAVANSRQQQQQQQQQQQQQQQQQTASSNSNAAPAPSPQKDYSIPLHVDCSVEYELPNQPKPPAGQRVEPLLMIHPCYFRKMESQRRSPFVNNMHATARAVSSSSLSSGAALGGGGSGAAVATAPSSSAARRGARAATSAQQQQQQQQRYQQQQQQLRQQHQQMSQMSQQAHYPQQQSSLVRQHQQQQQQQQQQQRASSNQSQRQSQSQSQSQSHAANSAAAAAAQASIAAAAAGQWDQLAALAARTALTPHHMLHPHSHYAAKGSGGGAGGGKRDAMISGSYGQTAVASGKLQQSQVQQQQPQQQQQHCLPPPPWDATSMLMDRSPMATVPSNYQAGPDTNPMRLYSATPTAGAASGGSASVGGGGAVSGAGATGAVNTATDKLSGKYRQYLRSQRMHPYAAAASLNLAAAAAAAGQTSFVPFSSAATAVAATPTFQHLPQISCYNV
Take B6: the values for the MAPPIT interaction score in [6] (MAPPIT configuration: N-C) and in [6] (MAPPIT configuration: N-N) were 0.538 and 0.215, respectively.

B7: rl (protein)
chain: MEEFNSSGSVVNGTGSTEVPQSNAEVIRGQIFEVGPRYIKLAYIGEGAYGMVVSADDTLTNQRVAIKKISPFEHQTYCQRTLREITILTRFKHENIIDIRDILRVDSIDQMRDVYIVQCLMETDLYKLLKTQRLSNDHICYFLYQILRGLKYIHSANVLHRDLKPSNLLLNKTCDLKICDFGLARIADPEHDHTGFLTEYVATRWYRAPEIMLNSKGYTKSIDIWSVGCILAEMLSNRPIFPGKHYLDQLNHILGVLGSPSRDDLECIINEKARNYLESLPFKPNVPWAKLFPNADALALDLLGKMLTFNPHKRIPVEEALAHPYLEQYYDPGDEPVAEVPFRINMENDDISRDALKSLIFEETLKFKERQPDNAP
Regarding B7, the figures for the MAPPIT interaction score in [7] (MAPPIT configuration: N-C), in experiment [7] (MAPPIT configuration: N-N) and in experiment [8] were 0.149, 0.776 and 0.844, respectively.

B8: Gs1 (protein)
chain: MALRVAGLFLKKELVAPATQQLRLLRTGNTTRSQFLANSPNTALDKSILQRYRNLETPANRVQATYLWIDGTGENIRLKDRVLDKVPSSVEDLPDWQYDGSSTYQAHGENSDTTLKPRAIYRDPFKPGKNDVIVLCDTYSADGKPTASNKRAAFQAAIDLISDQEPWFGIEQEYTLLDVDGRPFGWPENGFPAPQGPYYCGVGADRVYARDLVEAHVVACLYAGIDFAGTNAEVMPAQWEFQIGPAGIKACDDLWVSRYILQRIAEEYGVVVTFDPKPMEGQWNGAGAHTNFSTKEMRADGGIKAIEEAIEKLSKRHERHIKAYDPKEGKDNERRLVGRLETSSIDKFSWGVANRAVSVRVPRGVATAGKGYLEDRRPSSNCDPYAVCNAIVRTCLLNE
As to B8, the MAPPIT interaction score in experiment [9] is -0.185.

B9: mtTFB2 (protein)
chain: MLPLRCSWSFARANYSTKKELVTRYSGDFPEKLLNRKQKVPTHMYIANSEAAARINQYLEPHFQSSGCDTVMELNSGAGYFTRHLLDRESQFRRIILLESMDHFMPKIQELHTLYPERVKVRQGDFVNLWKLVYMDKMDGGSRVADLLSDVPQKAFTDDINMLVFGAVGSYPFFKHLINSLIFQTSLFNLGRCEMILAMPPPIYIHLTCNNEIGYLIYRSTSVLFQILFEHKFIAKVPREDFLPQQMAYSPTKSSKLGKVQSINPEYLYLVKFTPRRNLHELCQSQDLPALWFFIKQNYVSRRNRIIPNLEKWVPGCGPRLIINPKSSESVTPIYPDELPKKLPQYSCQSTTMSTRNYYPGINIYTQFGDLLPSQILTLFSQFRQWPEYGESSFLASLENALLKLETANDEPNLEDGVTLPEEDDAEADEIIEEESPVPATTPVKRRRKASS
Consider B9, for which the MAPPIT interaction score in experiment [10] was 2.

B10: cpb (protein)
chain: MSEMQMDCALDLMRRLPPQQIEKNLIDLIDLAPDLCEDLLSSVDQPLKIAKDKEHGKDYLLCDYNRDGDSYRSPWSNSYYPPLEDGQMPSERLRKLEIEANYAFDQYREMYYEGGVSSVYLWDLDHGFAAVILIKKAGDGSKMIRGCWDSIHVVEVQEKTTGRTAHYKLTSTAMLWLQTNKQGSGTMNLGGSLTRQQEQDANVSESSPHIANIGKMVEEMENKIRNTLNEIYFGKTKDIVNGLRSTQSLADQRQQAAMKQDLAAAILRRNVKPESN
As for B10, the MAPPIT interaction score in experiment [11] was 3.35 (active).

B11: dgt6 (protein)
chain: MDRTIIAPWKAEEKEQSEKLHRKLQGLALVHPLPDELRKLIAWDMFLKPNQVAFVHVMHYLFRLLDPAEFKRRFFWPITDKKSEANFRSSTVEYLKHLNEKHQLHWANIKSYLVVMPGGMRFINFLLEFVGFVIQELIKQREKSLGLEAGTPNVSAKVMARQNAVMKEYASSYVVNLEENTALLRDKTQKIRRLMADLSADMGVPEEQLADDGFLDEFEATAALGVERVITQPTERKFDLEASLCGLKEAIDLFQVKQAENNQSKEAVEKALRGMRVLFDCDAVTEGDFYDPLGASKMDALLNGFNRISGTIAEQLDANDHYNESNAFVTTDLQALRVELSQSEVQLNNLLKKLNEPSKKDKGSANASGSARVQTLQPATPRFESVISSKFVSTPPIRIDMGGGGGRNAPVRLALQDDFNGKQFDALSNSLLAPAPPRSARKLKALDQSTGIDLNGTLNRSKINDPMQMLRTIHKNTSKVKAAPQANLSSLGSKWKQMQASFGFDEAPVPGAAVISPQTSPTDPSDPFTPLSGSECTRIERIPRTSENNTSLIAKSAAVIKVLEVSRNVLNLSTSPSGRLDALVPHTESHQQDVAPRLQLNDRTINDSLQLDPDFNIENDKNAFNVSHKFDFDQIGGEDDLQNISDSVLKDIIF
Consider B11, for which the MAPPIT interaction score in experiment [12] is 4.71 (active).
